# Experimental data taken from PubChem BioAssay (NCATS).
# Inconclusive results are not listed. Activity calls are given as the source filed them. Calls follow the shape of the dose curve; as a rule, active = well fitted cell-killing curve with a large enough effect; inconclusive = small, poorly fitted or top-dose-only effect, or effect the other way; inactive = no such curve, though single readings can be large or run the other way.
# Assay: Quantitative High-Throughput drug screen in 47 multiple myeloma cell lines against the NCATS MIPE library collection: JIM1_ECACC cell viability assay (AID 1918964)
# Conditions: JIM1 myeloma viability, CellTiter-Glo ATP luminescence, 48 h; series mostly up to 45.8 µM; viability (% of DMSO): at the top concentration
# Source text: PI: Beverly A. Mock Ph.D.
# Laboratory of Cancer Biology and Genetics,
# Center for Cancer Research, National Cancer Institute,
# National Institute of Health, Bethesda, Maryland
# Drug resistance and disease progression are common in multiple myeloma (MM) patients, underscoring the need for new therapeutic combinations. […] We hypothesized that effective combinations would reduce MYC expression and enhance p16 activity. […] These preclinical data identify potentially useful drug combinations for evaluation in drug-resistant MM and reveal potential mechanisms of combined drug sensitivity.
# Described herein is the primary MIPE qHTS used to cherrypick compounds. Validated compounds were then further tested for potential synergistic activiy.
# [1] Peat TJ, Gaikwad SM, Dubois W, Gyabaah-Kessie N, Zhang S, Gorjifard S, Phyo Z, Andres M, Hughitt VK, Simpson RM, Miller MA, Girvin AT, Taylor A, Williams D, D'Antonio N, Zhang Y, Rajagopalan A, Flietner E, Wilson K, Zhang X, Shinn P, Klumpp-Thomas C, McKnight C, Itkin Z, Chen L, Kazandijian D, Zhang J, Michalowski AM, Simmons JK, Keats J, Thomas CJ, Mock BA. Drug combinations identified by high-throughput screening promote cell cycle transition and upregulate Smad pathways in myeloma. Cancer Lett. 2023 Aug 1;568:216284. doi: 10.1016/j.canlet.2023.216284. Epub 2023 Jun 24. PMID: 37356470; PMCID: PMC10408729.
# SEQUENCE No. (e.g., 1, 2, 3, etc.); […] (e.g., Cells, Incubation, Reagent, etc.); VALUE and DESCRIPTION.
# 1; Cells; 5 uL; white, solid bottom 1536-well Greiner assay plate.
# 2; Compounds; 23 nL; Kalypsis pin tool (Wako USA) equipped with a 1536-well pin head to transfer to the assay plates.
# 3; Incubation; 48 hours; 37C incubation.
# 4; Reagent;5uL; CellTiter Glo (Promega).
# 5; Detector; 425V; Luminescence; Viewlux PerkinElmer.
# NOTES (numbers refer to Sequence numbers above)
# 1. The cell-based screening methods employed in this study were like those previously published. Briefly, the corresponding myeloma cell lines were screened in 1,536-well plates with 500 cells, 5-uL per well for inhibition of cell viability (assessed by measuring ATP levels with CellTiterGlo).
# 2. NCATS MIPE 4.0 library of approved and investigational drugs were added using the Kalypsis pin tool. Wells treated with DMSO only for 100% viability and media only wells for 0% viability were used as controls.
# 3. The assay plates were covered and incubated for 48 hours in a 37C, 5% CO2 incubator with controlled humidity.
# 4. After 48 hours, CellTilter-GloTM luminescent substrate mix (Promega) reagent was added to the assay plate and plates we incubated for 5 min at room temperature.
# 5. Signal was measured as median relative luminescence units on a ViewLux (PerkinElmer) multiplate reader.
# [1] Heske CM, Davis MI, Baumgart JT, Wilson K, Gormally MV, Chen L, Zhang X, Ceribelli M, Duveau DY, Guha R, Ferrer M, Arnaldez FI, Ji J, Tran HL, Zhang Y, Mendoza A, Helman LJ, Thomas CJ. Matrix Screen Identifies Synergistic Combination of PARP Inhibitors and Nicotinamide Phosphoribosyltransferase (NAMPT) Inhibitors in Ewing Sarcoma. Clin Cancer Res. 2017 Dec 1;23(23):7301-7311. doi: 10.1158/1078-0432.CCR-17-1121. Epub 2017 Sep 12. PMID: 28899971; PMCID: PMC6636827.
# Potency is read from the fitted curve at half-maximal effect.
Compound,viability (% of DMSO),Potency
CN(C)[C@@H]1C(=O)C(C(N)=O)=C(O)[C@@]2(O)C(=O)C3=C(O)c4c(O)cccc4[C@@](C)(O)[C@H]3C[C@@H]12,105% (inactive),–
COc1ccc(C(CN(C)C)C2(O)CCCCC2)cc1 (configuration not stated),113% (inactive),–
COC[C@H]1OC(=O)c2coc3c2[C@@]1(C)C1=C(C3=O)C2CCC(=O)[C@@]2(C)C[C@H]1OC(C)=O (some centres not stated),–,8330 nM (active)
CC(O)(CS(=O)(=O)c1ccc(F)cc1)C(=O)Nc1ccc(C#N)c(C(F)(F)F)c1 (configuration not stated),–,4180 nM (active)
CCCC(C)(COC(N)=O)COC(=O)NC(C)C (configuration not stated),129% (inactive),–
O=C1CC[C@@]2(O)[C@H]3Cc4ccc(O)c5c4[C@@]2(CCN3CC2CC2)[C@H]1O5,114% (inactive),–
O=C(O)C(=O)c1cn(Cc2ccccc2)c2ccc(-c3ccc(OC(F)(F)F)cc3)cc12,92.1% (inactive),–
CC1=C2C[C@@H]3[C@@H](CC=C4C[C@@H](O)CC[C@@]43C)[C@@H]2CC[C@]12O[C@H]1C[C@H](C)CN[C@H]1[C@H]2C,109% (inactive),–
C[C@@H]1[C@@H](CC(C[C@H]2O[C@@H]3O[C@]4(C)CC[C@@H]5[C@H](C)CC[C@@H]([C@H]2C)[C@@]35OO4)C[S+](=O)([O-])c2ccc(COC(=O)N(C)C)cc2)O[C@@H]2O[C@]3(C)CC[C@H]4[C@H](C)CC[C@@H]1[C@@]24OO3 (some centres not stated),–,66.2 nM (active)
CNCC(O)c1ccc(O)cc1 (configuration not stated),100% (inactive),–
C[C@@H]1O[C@@H](O[C@H]2C[C@@H](O)[C@]3(CO)[C@H]4[C@H](O)C[C@]5(C)[C@@H](C6=CC(=O)OC6)CC[C@]5(O)[C@@H]4CC[C@]3(O)C2)[C@H](O)[C@H](O)[C@H]1O,–,13.2 nM (active)
CC(C)CC(N(C)C)C1(c2ccc(Cl)cc2)CCC1 (configuration not stated),85.4% (inactive),–
N[C@@H](Cc1ccc(N(CCCl)CCCl)cc1)C(=O)O,–,10500 nM (active)
C=C(C)[C@H]1Cc2c(ccc3c2O[C@@H]2COc4cc(OC)c(OC)cc4[C@@H]2C3=O)O1,–,418 nM (active)
CN1CCN(C(=O)O[C@H]2c3nccnc3C(=O)N2c2ccc(Cl)cn2)CC1,122% (inactive),–
Fc1ccc(C(OCCN2CCN(CCCc3ccccc3)CC2)c2ccc(F)cc2)cc1,126% (inactive),–
Cn1cc(C2=C(c3cn(C4CCN(Cc5ccccn5)CC4)c4ccccc34)C(=O)NC2=O)c2ccccc21,–,1320 nM (active)
